# Assay outcomes deposited in PubChem BioAssay by National Center for Advancing Translational Sciences (NCATS).
# Only some compounds are listed: those with a hit (about 2.4% of all), similar ones and a draw of the others.
# Pol kappa inh-1 = blocks human DNA polymerase kappa activity | Q9UBT6 | purified Pol kappa, fluorescent DNA synthesis assay, 10 min | Potency, µM (series often up to 107 µM), without a hit: at the highest dose activity, negative = inhibition, hits mostly inhibitors | actives 0.53% (n = 400,000) | AID 588579; also: potency is read from the fitted curve at half-maximal effect; % is scaled to controls: 0 for no effect and ±100 for the full control effect
#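 Here, compound and 10 nM enzyme are combined for 15 min at room temperature; adding 50 nM substrate (final) starts DNA synthesis, tracked by fluorescence at 0 and 10 min against buffer-only wells.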
# Pol iota inh = inhibitors of human DNA polymerase iota; Q9UNA4; Pol iota fluorescent replication assay, 10 min; Potency, µM (top dose mostly 115 µM), for the others: top-dose activity, negative = inhibition, usual class: inhibitors; actives 1% (n = 390,000); also: potency is read from the fitted curve at half-maximal effect
#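 Fluorescent replication assay read twice, at 0 min and 10 min after adding 50 nM (final) substrate. Enzyme (10 nM) and compounds were first incubated 15 min at room temperature; enzyme-free buffer wells were negative controls.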
# Pol eta inh-1 = blocks human DNA polymerase eta activity; Q9Y253; recombinant Pol eta, fluorescent DNA replication assay; Potency, µM (doses to about 114 µM), for inactives: at the top dose activity change, negative = inhibition, hits mostly inhibitors; actives 1.2% (n = 390,000); AID 588591; also: potency is read from the fitted curve at half-maximal effect; % is scaled to controls: 0 for no effect and ±100 for the full control effect
# Target sequence (Q9Y253 whole entry, looked up): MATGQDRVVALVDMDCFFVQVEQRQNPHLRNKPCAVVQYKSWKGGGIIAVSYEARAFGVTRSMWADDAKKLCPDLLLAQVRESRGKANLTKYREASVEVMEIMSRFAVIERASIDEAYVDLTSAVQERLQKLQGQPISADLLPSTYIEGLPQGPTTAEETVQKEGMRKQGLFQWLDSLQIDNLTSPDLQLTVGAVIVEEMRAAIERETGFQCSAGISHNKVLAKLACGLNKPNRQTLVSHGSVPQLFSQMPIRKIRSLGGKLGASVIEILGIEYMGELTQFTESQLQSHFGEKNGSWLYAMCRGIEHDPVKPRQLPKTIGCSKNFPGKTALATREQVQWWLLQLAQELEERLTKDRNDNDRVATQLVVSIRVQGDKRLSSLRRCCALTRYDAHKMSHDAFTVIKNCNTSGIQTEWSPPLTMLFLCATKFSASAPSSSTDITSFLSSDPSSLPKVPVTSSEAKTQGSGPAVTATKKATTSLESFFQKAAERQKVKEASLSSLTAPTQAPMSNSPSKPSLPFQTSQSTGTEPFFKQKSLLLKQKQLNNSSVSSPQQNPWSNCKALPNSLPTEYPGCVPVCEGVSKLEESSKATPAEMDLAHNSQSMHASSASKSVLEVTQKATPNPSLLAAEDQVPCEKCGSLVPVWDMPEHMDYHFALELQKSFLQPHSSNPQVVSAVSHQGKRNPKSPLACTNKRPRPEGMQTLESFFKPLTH
#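 Pol eta at 10 nM preincubated with compounds 15 min at room temperature; reaction started with fluorescent substrate (50 nM final) and read kinetically at 0 and 10 min.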
# Pol beta inh-1 = inhibitors of human DNA polymerase beta. P06746. Pol beta primer extension/strand displacement, fluorescence kinetic. Potency, µM (doses to about 114 µM), for inactives: at the top dose activity change, negative = inhibition, most hits filed as inhibitors. actives 1.3% (n = 340,000); also: potency is read from the fitted curve at half-maximal effect; % is scaled to controls: 0 for no effect and ±100 for the full control effect
#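 Curves were derived by four-parameter Hill fits of normalized qHTS data. The kinetic fluorescent primer-extension read was taken at 0 and 10 min after 50 nM substrate, following a 15 min room-temperature preincubation of 10 nM enzyme with compounds.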
# FEN1 inh-1 = inhibitors of human flap endonuclease 1. P39748. Recombinant FEN1 flap cleavage, fluorescence, 15 min. Potency, µM (highest dose often 114 µM), inactives show top-dose activity change, negative = inhibition, actives largely listed as inhibitors. actives 0.35% (n = 390,000); also: potency is read from the fitted curve at half-maximal effect; % is scaled to controls: 0 for no effect and ±100 for the full control effect; nearly all actives have a fitted effect of over 65% in size
#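 Steps: FEN1 (10 nM) dispensed; compound added by pin tool; 15 min at room temperature; substrate added to 50 nM final; reads at 0 min and 15 min; data normalized and fitted (four-parameter Hill).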
# WRN inhibitor = blocks human WRN helicase; Q14191; WRN helicase unwinding, fluorescent forked duplex, kinetic; Potency, µM (top dose mostly 114 µM), for the others: top-dose activity change, negative = inhibition, most hits filed as inhibitors; actives 0.46% (n = 360,000); also: potency is read from the fitted curve at half-maximal effect; % is scaled to controls: 0 for no effect and ±100 for the full control effect; nearly all actives have a fitted effect of over 55% in size
#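 Kinetic fluorescence helicase assay: unwinding of a quenched forked DNA duplex (100 nM final) with 2 mM ATP final raises red fluorescence (525/598 nm). Compounds sat 15 min at room temperature with 20 nM WRN beforehand.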
# Pol beta inh-2 = Validate hits inhibiting human DNA polymerase beta. actives 87% (n = 250). Pol beta primer extension/strand displacement, fluorescence kinetic. AID 540280. shares compounds with Pol beta inh-1. Potency, µM, usual class: inhibitors; calls by dose curve; also: potency is read from the fitted curve at half-maximal effect
# Klenow inh = Klenow polymerase inhibition, pol beta selectivity check. 250 tested, under 10 active. Klenow exo- polymerase counter-screen, fluorescent DNA substrate. shares compounds with Pol beta inh-1. activity change, negative = inhibition, % at 57.1 µM
# HIV RT counter = counter-screen for DNA polymerase beta inhibitors: HIV-1 RT inhibition; HIV-1 RT polymerase activity, counter-screen; AID 540301; 250 tested, under 10 active; shares compounds with Pol beta inh-1; activity % (negative = inhibition, positive = activation), % at 57.1 µM
# POLB valid = DNA polymerase beta inhibition, radiolabeled validation; inhibition, % at 10 µM; shares compounds with Pol beta inh-1; radiolabeled primer extension gel assay, phosphorimager; actives 91% (n = 110);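 active = inhibition at 10 µM of 30% or more; inconclusive = no clear call, values can overlap the other calls; inactive = inhibition at 10 µM under 30%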
# PGK validate = validation of Trypanosoma brucei phosphoglycerate kinase inhibitors. shares compounds with Pol kappa inh-1. TbPGK coupled GAPDH assay, Kinase-Glo luminescence. Potency, µM (doses to about 57.5 µM), for inactives: top-dose activity change, negative = inhibition, hits mostly inhibitors. actives 79% (n = 500). AID 686980; also: potency is read from the fitted curve at half-maximal effect; % is scaled to controls: 0 for no effect and ±100 for the full control effect; nearly all actives have a fitted effect of over 65% in size
# Pol iota confirm = Inhibitors of human DNA polymerase iota, confirmation | Potency, µM, hits mostly inhibitors | shares compounds with Pol kappa inh-1 | Pol iota primer extension, TAMRA/BHQ fluorescence | actives 77% (n = 1,500); also: potency is read from the fitted curve at half-maximal effect
# Pol kappa inh-2 = confirmation of human DNA polymerase kappa inhibitors. shares compounds with Pol eta inh-1. purified Pol-kappa, fluorescent strand-displacement substrate. Potency, µM, most hits filed as inhibitors. actives 76% (n = 920). AID 720501; also: potency is read from the fitted curve at half-maximal effect
# Pol eta inh-2 = Pol eta (human) inhibition, cherry-pick confirmation | shares compounds with Pol eta inh-1 | Pol eta primer extension, TAMRA/BHQ fluorescence, 10 min | Potency, µM, hits mostly inhibitors | actives 64% (n = 2,600) | AID 720502; also: potency is read from the fitted curve at half-maximal effect
# FEN1 inh-2 = FEN1 inhibition, cherry-pick retest; shares compounds with FEN1 inh-1; FEN1 flap cleavage, TAMRA/BHQ2 fluorogenic DNA substrate; Potency, µM, hits mostly inhibitors; actives 79% (n = 880); AID 720498; also: potency is read from the fitted curve at half-maximal effect; nearly all actives have a fitted effect of over 60% in size
# * hit, by the source's call; u = inconclusive; x = no result given; [ ] = dose if it differs, or a comment. Unless noted, calls follow the shape of the dose curve; as a rule, active = well fitted curve in the direction sought with a large enough effect; inconclusive = small, poorly fitted or top-dose-only effect, or another doubt; inactive = no such curve, though single readings can be large; an effect the other way counts as inactive or inconclusive.
SMILES,Pol kappa inh-1,Pol iota inh,Pol eta inh-1,Pol beta inh-1,FEN1 inh-1,WRN inhibitor,Pol beta inh-2,Klenow inh,HIV RT counter,POLB valid,Pol iota confirm,Pol eta inh-2,others
Clc1ccccc1OCc1nnc(-c2ccccc2Br)o1,-5%,-1%,1%,6%,-17%,-2%,x,x,x,x,x,x,
CO/N=C(/C(=O)N[C@@H]1C(=O)N2C(C(=O)O)=C(CSc3nc(C)c(CC(=O)O)s3)CS[C@H]12)c1csc(N)n1,-3%[19.4 µM],x,x,x,x,x,x,x,x,x,x,x,
CCC1(CC)NC(=O)N(CC(=O)Nc2sc3c(c2C(N)=O)CCC3)C1=O,u,13µM*,25µM*,16µM*,-28%,u,28*,-20,-10,95*,x,u,
O=C(Nc1cccc(S(=O)(=O)NC2=NCCC2)c1)c1cc(-c2ccco2)nc2ccccc12,32µM*,8.9µM*,10µM*,3.5µM*,u,u,4.5*,-39,6,x,34*,24*,FEN1 inh-2=76*
COc1cc(/C=C2/C(=O)N(c3ccc(C)c(C)c3)N=C2C)cc([N+](=O)[O-])c1O,13%,-12%,-15%,6%,1%,-12%,x,x,x,x,x,x,
C=C(C)C(=O)Nc1cccc(C2=NOC3(C2)C[C@H](C(N)=O)N(C(=O)c2ccccc2)C3)c1 (some centres undefined),u,50µM*,13µM*,18µM*,-17%,-6%[11.6 µM],28*,-32,-1,86*,x,27*,PGK validate=u
CC(=O)Nc1ccc2nc(NC(=O)COc3ccccc3C)sc2c1,-1%,73%,-17%,-27%,-10%,-6%,x,x,x,x,x,x,
O=C(CSc1ccsc1[N+](=O)[O-])Nc1cc(F)ccc1F,25µM*,u,7.1µM*,13µM*,u,u,25*,-33,-5,99*,67*,43*,PGK validate=15µM*
Cc1cc(C)n2[nH]c(=O)c(N=Nc3cccc(Cl)c3)c2n1,-2%,-1%,-6%,39%,-4%,-5%,x,x,x,x,x,x,
CSc1ccccc1NC(=O)c1noc2c1CCC2,u,20µM*,28µM*,10µM*,u,u,32*,-10,3,93*,67*,60*,
O=C(N/N=C/c1ccco1)c1cccc(N2Cc3ccccc3C2)c1,35µM*,10µM*,7.9µM*,13µM*,u,-20%[11.6 µM],16*,-14,20,x,42*,43*,Pol kappa inh-2=17*
COc1ccc(/C=C/C(=O)O)cc1S(=O)(=O)N1CCc2ccccc2C1,-11%,u,u,u,0%,-5%[11.6 µM],x,x,x,x,x,u,
CC(=O)c1ccc(NC(=O)CSc2ccsc2[N+](=O)[O-])cc1,u,u,11µM*,5.6µM*,-4%,u,22*,-29,18,99*,42*,u,Pol kappa inh-2=38*
Cc1cc(/C=C2\C(=N)N3N=C(c4ccco4)SC3=NC2=O)c(C)n1Cc1ccccc1,50µM*,20µM*,22µM*,10µM*,u,u,14*,-11,-13,x,x,43*,Pol kappa inh-2=17*;FEN1 inh-2=u
CCOC(=O)c1cnc(-n2[nH]c(C)cc2=O)[nH]c1=O,8.9µM*,0.89µM*,u,3.2µM*,-23%,56µM*,32*,-30,8,89*,27*,11*,
O=S1(=O)CCOC[C@H](c2ccccc2)N1Cc1ccc(F)cc1,-16%,32%,x,x,u,x,x,x,x,x,x,x,
O=C(Cn1c(=O)n(-c2ccc(Cl)cc2)c(=O)c2c3c(sc21)CCCCC3)Nc1cccc(Cl)c1,0%,2%,-15%,0%,-5%,x,x,x,x,x,x,x,
O=C(Cn1nnc(-c2cccc(C(F)(F)F)c2)n1)NCc1ccc(F)cc1,-19%,-11%,-2%,-21%,-1%,x,x,x,x,x,x,x,
CC1=CC(C)(C)NC(=S)N1c1ccccc1C,-10%,55%,-16%,0%,-5%,2%,x,x,x,x,x,x,
CCNC(=O)COC(=O)c1cc(-c2ccco2)nc2ccccc12,35µM*,8.9µM*,20µM*,13µM*,u,-21%[11.6 µM],25*,-20,5,98*,34*,38*,
O=C(COC(=O)CNC(=O)c1ccc([N+](=O)[O-])o1)Nc1ncc(Cl)cc1Cl,-21%,u,u,x,-3%,-7%[11.6 µM],x,x,x,x,x,u,
Cc1cc(C(F)F)n2nc(C(=O)Nc3sc4c(c3C(N)=O)CCC4)nc2n1,u,20µM*,20µM*,16µM*,u,-36%[57.1 µM],32*,-13,-14,18,u,u,
CN(Cc1cc(Br)cc(Br)c1N)C1CCCCC1,-11%[60.1 µM],x,x,x,x,x,x,x,x,x,x,x,
